Records with an inconclusive call do not appear. More than one record can exist for a structure, and the calls need not agree. Active and inactive are the calls of the source. The calls were made as follows, unless noted: active = hit-call score of the fitted dose curve at least 0.9, where 1 is the maximum; inactive = score below 0.9.
Experiments:
[1] = read-out: Human Leukocyte Antigen - DR isotype (HLADR), HLA-DRA (gene 3122); assay: BSK_3C_HLADR: BioMAP Diversity Plus: 3C Assay for Human Leukocyte Antigen - DR isotype (HLADR) Biomarker Activity (AID 2283019); conditions: primary human endothelial cells (HUVEC); actives raise or lower the signal
How it was run: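 ELISA readout of surface HLA-DR on human umbilical vein endothelium, taken 24 h after chemical treatment. Gain- and loss-of-signal were both fitted relative to DMSO.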

[2] = read-out: Interleukin-8 (IL8), CXCL8 (gene 3576); assay: BSK_3C_IL8: BioMAP Diversity Plus: 3C Assay for Interleukin-8 (IL8) Biomarker Activity (AID 2283020); conditions: primary human endothelial cells (HUVEC); actives raise or lower the signal
How it was run: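 Human vascular endothelial cells (umbilical vein) in the 3C system; IL-8 level detected by ELISA at 24 h post-dose, with DMSO as baseline.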

[3] = read-out: Monokine induced gamma interferon (MIG), CXCL9 (gene 4283); assay: BSK_3C_MIG: BioMAP Diversity Plus: 3C Assay for Monokine induced gamma interferon (MIG) Biomarker Activity (AID 2283021); conditions: primary human endothelial cells (HUVEC); actives raise or lower the signal;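 as to AC50: MIG protein level measured by immunoassay in the treated endothelial cultures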
How it was run: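 After 24 h of treatment, human umbilical vein endothelial cultures (3C system) had their MIG biomarker level determined by ELISA, with DMSO serving as negative control.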

[4] = target: human Vitamin D Receptor (VDR), VDR (gene 7421) (UniProt P11473); assay: ATG_VDR_TRANS: Attagene TRANS-FACTORIAL HepG2 Assay for human Vitamin D Receptor (VDR) (AID 2283022; active = hit-call score of the fitted dose curve at least 0.9, where 1 is the maximum)
How it was run: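 Steps: transfect HepG2 with GAL4-UAS-driven reporter constructs; dose compounds 24 h; isolate RNA, reverse-transcribe, PCR-amplify with 6-FAM-labelled primer extension and HpaI digestion; quantify fragments by capillary electrophoresis relative to DMSO.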

[5] = BSK_3C_SRB: Viability Assessment in the BioMAP Diversity Plus: 3C Assay (AID 2283023); conditions: primary human endothelial cells (HUVEC);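 also: fitted both ways against DMSO so a hit may be signal rise or drop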
How it was run: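 Absorbance at 560 nm of sulforhodamine B-stained (0.1%) total protein served as a cytotoxicity readout in human umbilical vein endothelial cells, 24 h after chemical treatment. Signal was fitted bidirectionally relative to DMSO.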

[6] = read-out: Matrix Metallopeptidase 1 (MMP1), MMP1 (gene 4312); assay: BSK_BE3C_MMP1: BioMAP Diversity Plus: BE3C Assay for Matrix Metallopeptidase 1 (MMP1) Biomarker Activity (AID 2283024); conditions: primary human bronchial epithelial cells; actives raise or lower the signal
How it was run: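 Dose cells, wait 24 h, run MMP1 ELISA; cells are human bronchial epithelial primaries. Both increases and decreases relative to DMSO counted.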

[7] = BSK_3C_Vis: BioMAP Diversity Plus: 3C Assay for Morphology Visualization (AID 2283025); conditions: primary human endothelial cells (HUVEC);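 also: fitted both ways so gain or loss versus DMSO counts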;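 as to AC50: light microscopy image of cell morphology used as background control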
How it was run: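 Endothelial cells from human umbilical vein were treated with test chemicals for 24 h and inspected by light microscopy for changes in cell conformation.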

[8] = read-out: Pselectin, SELP (gene 6403); assay: BSK_4H_Pselectin: BioMAP Diversity Plus: 4H Assay for Pselectin Biomarker Activity (AID 2283026); conditions: primary human endothelial cells (HUVEC); actives raise or lower the signal
How it was run: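 Human vascular endothelium from umbilical vein; P-selectin measured by ELISA at 24 h post-dose, with cytotoxicity checked by sulforhodamine B total-protein staining in parallel cultures (0.1% SRB after 10% TCA fixation, read at 560 nm).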

[9] = BSK_BE3C_SRB: Viability Assessment in the BioMAP Diversity Plus: BE3C Assay (AID 2283028); conditions: primary human bronchial epithelial cells;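 as to AC50: fitted both ways so AC50 may mark signal gain or loss versus DMSO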
How it was run: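 Cells (human bronchial epithelial, primary) are treated with chemicals, and after 24 h the parallel cultures are fixed in 10% TCA. These are then stained with 0.1% SRB and read at 560 nm. Gain or loss of signal is fitted relative to DMSO.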

[10] = read-out: Thrombomodulin, THBD (gene 7056); assay: BSK_3C_Thrombomodulin: BioMAP Diversity Plus: 3C Assay for Thrombomodulin Biomarker Activity (AID 2283029); conditions: primary human endothelial cells (HUVEC); actives raise or lower the signal
How it was run: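 Thrombomodulin ELISA, human primary HUVEC, 24 h post-dose; data fitted in both directions relative to DMSO.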

[11] = read-out: Urokinase-type plasminogen activator receptor (uPAR), PLAUR (gene 5329); assay: BSK_4H_uPAR: BioMAP Diversity Plus: 4H Assay for Urokinase-type plasminogen activator receptor (uPAR) Biomarker Activity (AID 2283030); conditions: primary human endothelial cells (HUVEC); actives raise or lower the signal
How it was run: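 Cell-surface uPAR ELISA signal, measured 24 h after dosing human umbilical vein endothelial cells, was analyzed with bidirectional fitting relative to DMSO. Parallel SRB staining of total protein tracked overt cytotoxicity.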

[12] = read-out: Vascular endothelial growth factor receptor 2 (Homo sapiens) (UniProt P35968); assay: BSK_4H_VEGFRII: BioMAP Diversity Plus: 4H Assay for Vascular endothelial growth factor receptor 2 (VEGFR2) Biomarker Activity (AID 2283031); conditions: primary human endothelial cells (HUVEC); actives raise or lower the signal;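 as to AC50: cell-surface VEGFR2 protein level quantified by ELISA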
How it was run: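 ELISA read-out of VEGFRII in primary human umbilical vein endothelium, taken 24 h after chemical treatment. Responses are expressed relative to DMSO, with bidirectional fitting.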

[13] = read-out: Human Leukocyte Antigen - DR isotype (HLADR), HLA-DRA (gene 3122); assay: BSK_BE3C_HLADR: BioMAP Diversity Plus: BE3C Assay for Human Leukocyte Antigen - DR isotype (HLADR) Biomarker Activity (AID 2283032); conditions: primary human bronchial epithelial cells; actives raise or lower the signal
How it was run: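 Signal came from an ELISA for HLA-DR in human bronchial epithelial primary cells harvested 24 h after treatment; gain- and loss-of-signal fitting used DMSO controls as reference.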

[14] = read-out: Vascular cell adhesion molecule 1 (VCAM1), VCAM1 (gene 7412); assay: BSK_4H_VCAM1: BioMAP Diversity Plus: 4H Assay for Vascular cell adhesion molecule 1 (VCAM1) Biomarker Activity (AID 2283033); conditions: primary human endothelial cells (HUVEC); actives raise or lower the signal
How it was run: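 Endpoint derived from bidirectional fitting against DMSO controls of VCAM-1 ELISA signal in umbilical vein endothelial cells sampled at 24 h following treatment.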

[15] = read-out: Interferon-gamma inducible Protein 10 (IP10), CXCL10 (gene 3627); assay: BSK_BE3C_IP10: BioMAP Diversity Plus: BE3C Assay for Interferon-gamma inducible Protein 10 (IP10) Biomarker Activity (AID 2283034); conditions: primary human bronchial epithelial cells; actives raise or lower the signal
How it was run: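 Using primary human bronchial epithelial cultures, the assay captures IP-10 by ELISA one day (24 h) after exposure. Parallel SRB staining of total protein flags overt cytotoxicity. Fits run bidirectionally relative to DMSO.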

[16] = read-out: Monokine induced gamma interferon (MIG), CXCL9 (gene 4283); assay: BSK_BE3C_MIG: BioMAP Diversity Plus: BE3C Assay for Monokine induced gamma interferon (MIG) Biomarker Activity (AID 2283035); conditions: primary human bronchial epithelial cells; actives raise or lower the signal;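 also: MIG protein measured by ELISA in BE3C cultures after 24 h of dosing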
How it was run: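 Primary human bronchial epithelial cells treated for 24 h; MIG levels measured by ELISA, fitted bidirectionally versus DMSO. Parallel SRB total-protein staining assessed cytotoxicity.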

[17] = read-out: Transforming growth factor beta 1 (TGFb1), TGFB1 (gene 7040); assay: BSK_BE3C_TGFb1: BioMAP Diversity Plus: BE3C Assay for Transforming growth factor beta 1 (TGFb1) Biomarker Activity (AID 2283036;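 also: TGF-b1 protein level measured by ELISA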); conditions: primary human bronchial epithelial cells; actives raise or lower the signal
How it was run: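 In this human primary bronchial epithelial system, an ELISA quantified TGF-b1 one day after dosing. Endpoint changes in either direction were fitted relative to DMSO.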

[18] = read-out: Plasminogen activator inhibitor-1 (PAI1), SERPINE1 (gene 5054); assay: BSK_BE3C_PAI1: BioMAP Diversity Plus: BE3C Assay for Plasminogen activator inhibitor-1 (PAI1) Biomarker Activity (AID 2283037); conditions: primary human bronchial epithelial cells; actives raise or lower the signal
How it was run: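 PAI-1 biomarker levels in treated human bronchial epithelial cells are determined by ELISA at 24 h. Both increases and decreases relative to DMSO are fitted.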

[19] = read-out: urokinase plasminogen activator (uPA), PLAU (gene 5328); assay: BSK_BE3C_uPA: BioMAP Diversity Plus: BE3C Assay for urokinase plasminogen activator (uPA) Biomarker Activity (AID 2283038); conditions: primary human bronchial epithelial cells; actives raise or lower the signal
How it was run: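 Bronchial epithelial cells (human, primary); chemical 24 h; uPA by ELISA; bidirectional fit vs DMSO. SRB (0.1%, after 10% TCA fixation, 560 nm) in parallel cultures for cytotoxicity.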

[20] = BSK_4H_SRB: Viability Assessment in the BioMAP Diversity Plus: 4H Assay (AID 2283027); conditions: primary human endothelial cells (HUVEC);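 also: cells exposed to compound for 24 h before staining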;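 as to AC50: curves fitted both ways versus DMSO so AC50 may be loss or gain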
How it was run: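 Human umbilical vein endothelial cells, 24 h after chemical dosing; total protein measured by 0.1% sulforhodamine B staining after 10% TCA fixation, read at 560 nm. Bidirectional fitting against DMSO.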

Measured: AC50

Sequence of human Vitamin D Receptor (VDR), VDR (gene 7421) (P11473 whole entry, looked up, the tested form may be a part): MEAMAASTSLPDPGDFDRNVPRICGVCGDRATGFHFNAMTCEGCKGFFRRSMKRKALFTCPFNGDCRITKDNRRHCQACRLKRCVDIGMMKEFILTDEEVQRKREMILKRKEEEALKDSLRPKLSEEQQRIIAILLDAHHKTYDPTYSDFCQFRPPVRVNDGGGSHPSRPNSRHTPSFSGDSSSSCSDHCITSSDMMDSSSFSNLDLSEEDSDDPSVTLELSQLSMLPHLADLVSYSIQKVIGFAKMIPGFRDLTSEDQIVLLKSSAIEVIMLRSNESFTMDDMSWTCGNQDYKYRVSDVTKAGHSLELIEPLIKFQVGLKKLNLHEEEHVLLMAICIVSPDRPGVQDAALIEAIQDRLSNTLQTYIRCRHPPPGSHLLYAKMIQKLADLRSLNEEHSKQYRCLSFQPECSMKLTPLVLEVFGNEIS

C[Si](Cn1cncn1)(c1ccc(F)cc1)c1ccc(F)cc1
active: [5] 17.9 µM | [7] 39 µM
inactive: [1] | [2] | [3] | [4] | [6] | [8] | [9] | [10] | [11] | [12] | [13] | [14] | [15] | [16] | [17] | [18] | [19]

CNC(=O)Oc1cccc2c1OC(C)(C)O2
active: [1] 28.6 µM | [5] 20 µM | [8] 16.7 µM | [14] 20 µM
inactive: [2] | [3] | [4] | [6] | [7] | [9] | [10] | [12] | [13] | [15] | [16] | [17] | [18] | [19]

COc1cc(OC)nc(Sc2cccc(Cl)c2C(=O)O)n1
inactive: [1] | [2] | [3] | [4] | [5] | [6] | [7] | [8] | [20] | [9] | [10] | [12] | [13] | [14] | [15] | [16] | [17] | [18] | [19]

CCCSP(=O)(OCC)Oc1ccc(Br)cc1Cl (stereo not given)
inactive: [1] | [2] | [3] | [4] | [6] | [7] | [10] | [12] | [16] | [17] | [18] | [19]
active: [5] 22.6 µM | [8] 32.3 µM | [20] 22.8 µM | [9] 15.4 µM | [13] 32.1 µM | [14] 29.8 µM | [15] 29.1 µM

CCCCSP(=O)(SCCCC)SCCCC
inactive: [3] | [4] | [6] | [8] | [14] | [15] | [16] | [17] | [18] | [19]
active: [1] 27.7 µM | [2] 31.9 µM | [5] 27.9 µM | [7] 13.7 µM | [9] 14.7 µM | [10] 5.35 µM | [13] 20 µM

COP(=O)(NC(C)=O)SC (stereo not given)
active: [5] 5.17 µM
inactive: [1] | [2] | [3] | [4] | [6] | [7] | [8] | [9] | [10] | [11] | [12] | [13] | [14] | [15] | [16] | [17] | [18] | [19]

S=C1NCCN1
inactive: [1] | [2] | [3] | [4] | [5] | [6] | [8] | [9] | [10] | [12] | [13] | [14] | [15] | [16] | [17] | [18] | [19]
active: [7] 39 µM

CC(=NC#N)N(C)Cc1ccc(Cl)nc1
active: [20] 7.17 µM
inactive: [1] | [2] | [3] | [4] | [5] | [6] | [7] | [8] | [9] | [10] | [12] | [13] | [14] | [15] | [16] | [17] | [18] | [19]

CC(COc1ccc(Oc2ccccc2)cc1)Oc1ccccn1 (stereo not given)
inactive: [2] | [3] | [4] | [6] | [7] | [8] | [20] | [9] | [10] | [11] | [12] | [13] | [14] | [15] | [16] | [17] | [18]
active: [1] 21 µM | [5] 20 µM | [19] 17.8 µM

CCOP(=S)(Oc1cnc(C(C)(C)C)nc1)OC(C)C (stereo not given)
active: [1] 31.3 µM | [2] 30.2 µM | [3] 34.2 µM | [5] 35.5 µM | [7] 39.8 µM | [8] 32 µM | [12] 31.9 µM | [14] 36.8 µM
inactive: [4] | [6] | [9] | [10] | [13] | [15] | [16] | [17] | [18] | [19]

CSc1nc(NC(C)C)nc(NC(C)C)n1
active: [5] 14 µM
inactive: [1] | [2] | [3] | [4] | [6] | [7] | [8] | [20] | [9] | [10] | [11] | [12] | [13] | [14] | [15] | [16] | [17] | [18] | [19]

CCOP(=O)(SC(C)CC)N1CCSC1=O (stereo not given)
inactive: [1] | [2] | [3] | [4] | [5] | [6] | [7] | [8] | [20] | [9] | [10] | [12] | [13] | [14] | [15] | [16] | [17] | [18] | [19]

CN(C)[C@@H]1C(=O)C(C(N)=O)=C(O)[C@@]2(O)C(=O)C3=C(O)c4c(O)cccc4[C@@](C)(O)[C@H]3[C@H](O)[C@@H]12
inactive: [1] | [2] | [3] | [5] | [6] | [7] | [8] | [20] | [9] | [10] | [12] | [13] | [14] | [15] | [16] | [17] | [18] | [19]
active: [6] 15.8 µM | [18] 3.97 µM

From PubChem BioAssay (EPA / NIEHS)
